# The list is not random: actives were taken first. Their share in the collection is about 8%.
# MCF10A rereplic: DNA re-replication induction in MCF 10a cells; 350,000 tested, 2.9% active; MCF 10A DNA re-replication, Hoechst nuclear intensity, 48 h; Potency, µM (top dose mostly 46.1 µM), for inactives: at the highest dose activity, positive = re-replication, hits mostly activators; also: % of control where 0% means no effect; nearly all actives have a fitted effect of over 50% in size
# KB-V1 cytotox: KB-V1 MDR subline cytotoxicity | Potency, µM (doses to about 46.1 µM), most hits filed as cytotoxic | KB-V1 MDR cells viability, CellTiter-Glo, 72 h | 400,000 tested, 3.4% active | AID 1347076; also: % is scaled to controls: 0 for no effect and ±100 for the full control effect; nearly all actives have a fitted effect of over 60% in size
#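 qHTS viability screen in drug-selected KB-V1 MDR cells: 72 h compound treatment at 37 degrees C, ATP luminescence end point.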
# HT1080NT lethal: kills 2HG-producing HT-1080-NT fibrosarcoma cells; HT-1080-NT fibrosarcoma viability, CellTiter-Glo ATP luminescence, 48 h; Potency, µM (doses to about 46.1 µM), for inactives: at the highest dose activity, negative = less viability, actives largely listed as cytotoxic; 360,000 tested, 1.6% active; AID 686970;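 also: NT is the 2HG producing partner of a matched IDH1 knockdown line; 0% = DMSO-treated cells and -100% = media-only wells without cells; nearly all actives have a fitted effect of over 55% in size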
#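 750 cells/well, RPMI + 5% FBS; 2 h settle, compound pin-transfer, 48 h at 37 degrees C. CellTiter-Glo 10 min RT, luminescence. Normalized to DMSO and media-only wells.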
# KB-3-1 tox: KB-3-1 parental cell cytotoxicity | KB-3-1 viability, CellTiter-Glo ATP luminescence, 72 h | Potency, µM (doses to about 46.1 µM), actives largely listed as cytotoxic | 400,000 tested, 1.4% active; also: % is scaled to controls: 0 for no effect and ±100 for the full control effect; nearly all actives have a fitted effect of over 60% in size
#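 KB-3-1 parental drug-naive adenocarcinoma cells in DMEM/10% FBS, incubated 72 h at 37 C with pin-transferred compounds across a concentration series. Viability by CellTiter-Glo luminescence; concentration-response curves fitted after normalization.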
# SW480 rereplic: induces DNA re-replication in SW480 colon adenocarcinoma cells; SW480 DNA re-replication, Hoechst DNA content imaging, 48 h; Potency, µM (series often up to 46.1 µM), for inactives: top-dose re-replication activation, usual class: activators; 340,000 tested, 1.8% active; also: % of control where 0% means no effect; nearly all actives have a fitted effect of over 55% in size
#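 Image-based DNA-content assay: after two days of treatment, nuclei were labelled with the DNA dye Hoechst and imaged, and hits were compounds raising the count of nuclei showing high fluorescence intensity.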
# HT1080 IDH1KD tx: HT-1080 IDH1 knockdown cell toxicity (counter line); HT-1080 IDH1 knockdown viability, ATP luminescence, 48 h; Potency, µM (doses to about 46.1 µM), inactives show at the top dose activity, negative = toxicity, usual class: cytotoxic; 360,000 tested, 2% active;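 also: 0% = DMSO wells and -100% = cell-free medium wells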
#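 In this qHTS, HT-1080 cells depleted of IDH1 are exposed for 48 h at 37 °C to compound titrations. Toxicity is scored from CellTiter-Glo luminescence, with DMSO as full viability and medium alone as none.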
# The depositor's hits bear a star; i = inactive; u = inconclusive; x = no result given; ! = not active in a repeat; [ ] = another dose, or the depositor's remark. Calls follow the shape of the dose curve; as a rule, active = well fitted curve in the direction sought with a large enough effect; inconclusive = small, poorly fitted or top-dose-only effect, or another doubt; inactive = no such curve, though single readings can be large; an effect the other way counts as inactive or inconclusive. Potency is read from the fitted curve at half-maximal effect.
SMILES,MCF10A rereplic,KB-V1 cytotox,HT1080NT lethal,KB-3-1 tox,SW480 rereplic,HT1080 IDH1KD tx
COc1ccc2[nH]c(=O)c(CN(Cc3nnnn3Cc3ccco3)C3CCCCC3)cc2c1,30%,i,0%,u,u,0%
CSc1ccc(CCNC(=O)Cn2ncc3c([nH]c4ccccc43)c2=O)cc1,0%,u,0%,i,-4%,0%
CSc1ccc(COC(=O)c2cc([N+](=O)[O-])ccc2N2CCOCC2)cc1,u,0.41µM*,u,0.15µM*,0.058µM*,0.18µM*
O=C(Cc1ccc(Cl)cc1Cl)NCC1(N2CCOCC2)CCCCC1,-11%,i,-4%,i,-4%,-8%
Cc1c(C)n(Cc2ccccc2)c2ccc(C(=O)NCCN3CCOCC3)cc12,11%,i,-26%,i,17%,-21%
COc1ccc(N2CCN(CCS(=O)(=O)c3cc(Cl)ccc3Cl)CC2)cc1,5.8µM*,i,-5%,i,7.3µM*,-2%
N#C/C(=C/c1ccc(N2CCCCC2)o1)C(=O)Nc1ccc2ccccc2c1,u,u,-4%,i,13%,u
C#CCN(C[C@@H]1[C@@H](OC(=O)NCc2ccccc2F)[C@@H](OC(=O)NCc2ccccc2F)Cn2c(=O)n(CCCCCC)c(=O)n21)S(=O)(=O)c1ccc(C)cc1,x,i,-2%,i,x,8%
CCOc1cc(NS(=O)(=O)c2ccccc2)c(OCC)cc1NC(=O)c1ccco1,10%,15µM*,2%,i,-6%,-4%
COc1ccc(-c2cn(Cc3cccc(OC)c3)nn2)cc1,16%,10µM*!,10%,u,-9%,12%
Cc1cc(C(=O)OCC(=O)NCc2ccco2)c(C)n1-c1ccc(F)cc1,2.1µM*,1.3µM*,u,u,3.7µM*,u
CC1CCCN(CC(=O)Nc2ccc(S(=O)(=O)NC3CCCCC3)cc2)C1 (stereo not given),16µM*,u,u,i,-1%,u
CCN(CC)S(=O)(=O)c1cc(C(=O)Nc2ccncc2)ccc1Cl,1%,16µM*,0%,21µM*,-6%,-22%
Cc1nnc2sc(-c3cccc4ccccc34)nn12,-188%[0.0737 µM],5.2µM*,8%,7.3µM*,-3%,5%
COc1ccc2c(c1)c1c(c(=O)n(Cc3ccccc3)c(=O)n1CC(=O)NCc1ccccc1Cl)n2C,x,i,x,i,x,x
CCOC(=O)c1c(CC(C)C)csc1/N=C/C1C(=O)CCCC1=O,u,i,u,i,16µM*,u
COc1ccc(OC)c(NC(=O)CN(Cc2ccccc2)S(C)(=O)=O)c1,1µM*,i,-10%,i,-31%,-8%
O=C(Nc1ccc2c(c1)OCCO2)C1CCN(S(=O)(=O)c2ccccc2)CC1,u,i,-15%,i,17%,-1%
COc1ccc(NC(=O)CSc2ncc(-c3ccc(Cl)cc3)[nH]2)cc1OC,x,i,x,i,x,x
Cn1c2ccccc2c2n[nH]c(=S)nc21,u,6.5µM*,0%,u,0%,14%
COc1cc(/C=N/NC(=O)c2cc(-c3cccc(Br)c3)nc3ccccc23)cc(OC)c1O,u,u,u,u,12%,12µM*
CCOc1ccccc1-c1nnc(SCc2ccc(Cl)cc2)o1,x,u,x,i,x,x
CCc1ccc(C(=O)NNC(=O)OC)cc1,1%,i,20%,i,14%,5%
COc1cc(OC)c(OC)cc1NC(=O)CC1COc2ccccc2O1 (stereo not given),5%,15µM*,5%,i,2%,6%
O=S(=O)(Nc1cc(F)ccc1F)c1ccc2[nH]c3c(c2c1)CCCCC3,x,i,x,i,x,x
CCc1ccc(NC(=O)Cn2c(=O)n(Cc3nc(-c4ccccc4)no3)c(=O)c3cc4c(cc32)OCO4)cc1,x,i,x,i,x,x
CCOCCc1nn2c(=O)cc(COC(=O)CNC(=O)c3ccc(F)cc3)nc2s1,x,u,x,i,x,x
Cc1ccc(S(=O)(=O)CCc2nc3ccccc3n2CCC#N)cc1,18µM*,u,-25%,u,u,u

# Source: PubChem
